Data on 42 sequences can be found in article PMC7819943, “Rice protein-binding microarrays: a tool to detect cis-acting elements near promoter regions in rice”.

The full ranking holds about 68,000 sequences; the median of “fluorescence intensity (a.u.)” is about 9,100, and the highest 2% start at about 16,000. The full list was thinned out, with the highest values kept by preference.

In the assay the target is OsWRKY34 (Oryza sativa, UniProt Q0JBA9 1-250). Description: protein-binding microarray (RPBM); PBS, 2% BSA, 51.3 ng/ul salmon testes DNA, 50 uM zinc acetate, 200 nM TF, 25 C, 1 h; high values mean tight binding. The note with it: protein: recombinant; tags: N-terminal polyhistidine and DsRed monomer fusion (pET32a); label: CyDye5-dUTP incorporated in the synthesized complementary strand; 3' TTTTT single-stranded linker to array surface; dsDNA, one strand shown. An outline of the steps: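 Ni–NTA purification followed expression in E. coli BL21-CodonPlus of transcription factors fused N-terminally to a polyhistidine tag and DsRed. At 200 nM in PBS with 2% BSA, salmon testes DNA and 50 µM zinc acetate, the protein was incubated for 1 h at 25 °C with a custom Agilent array that had been primer-extended with Cy5-dUTP and blocked with 2% BSA. After washing, the array was read on an Axon 4000B scanner. The binding signal is per-feature fluorescence intensity in arbitrary units.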
OsWRKY34, sequence (Q0JBA9 entry or part of it): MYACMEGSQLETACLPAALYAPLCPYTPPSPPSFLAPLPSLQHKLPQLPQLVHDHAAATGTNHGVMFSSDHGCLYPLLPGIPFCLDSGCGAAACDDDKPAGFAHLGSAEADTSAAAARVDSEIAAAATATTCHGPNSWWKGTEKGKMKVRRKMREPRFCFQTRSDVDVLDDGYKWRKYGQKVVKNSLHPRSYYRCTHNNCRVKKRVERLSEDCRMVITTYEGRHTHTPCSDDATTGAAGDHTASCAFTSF
In the case of “GAACCTGTCTACATCGGCCGTGTCTCGTGCACTTGCTCTCCGGAGTCACCTAGTGCAG”, the binding signal is 10700 fluorescence intensity (a.u.).
In the case of “AGTCTGAGCCACCTTTCATTACCCATCCAAGATTCGGTTTCGGAGTCACCTAGTGCAG” it was 8900 fluorescence intensity (a.u.); in that of “TATCTAATAATTGGATGGTTACAACCAAATACTTCTACATCGGAGTCACCTAGTGCAG”, 9870 fluorescence intensity (a.u.); in that of “TGACATGGTTGTTAGGGTTTGCGAGCAAATTTTCGTGGGGCGGAGTCACCTAGTGCAG”, 10100 fluorescence intensity (a.u.).
To “TAGCTTTGGCACCTTGCGCGCGCGTACACAGCCGCTTAAGCGGAGTCACCTAGTGCAG” belongs 8550 fluorescence intensity (a.u.); to “AGCCAGCCCAAAAGCCACGCCGTCCACTCCATCTCCGCCTCGGAGTCACCTAGTGCAG”, 8440 fluorescence intensity (a.u.).
To “CATCCGTATGATTCGACTTTTTTTTCACGTTGATTTTATACGGAGTCACCTAGTGCAG” belongs 9050 fluorescence intensity (a.u.); to “CCGCTCGTCTTCCACTGCAGCCCAGCTCCCGTTCTTTCAACGGAGTCACCTAGTGCAG”, 16500 fluorescence intensity (a.u.).
On to “ACACTTTGACTCTTTGATTTAGTAAGCTCGAGTTTATTTTCGGAGTCACCTAGTGCAG”, for which the binding signal is 9030 fluorescence intensity (a.u.).
In the case of “GTGGCGGCGGAGGAGGTGGGATGGGGATTTGATGATGGCCCGGAGTCACCTAGTGCAG” it was 8320 fluorescence intensity (a.u.).
To “TTTCTTTTTTTTGCCTACCTTTACTTTACACCAAAAACTGCGGAGTCACCTAGTGCAG” belongs 8630 fluorescence intensity (a.u.); to “TCTCGTTTCGTTCGTGTATCATGTTTTTTTTTGGGTCGCTCGGAGTCACCTAGTGCAG”, 8730 fluorescence intensity (a.u.); to “ATGTTGGGCCAGGCTCGAGCTCCTCCTCCTCCGCGTCGTCCGGAGTCACCTAGTGCAG”, 8140 fluorescence intensity (a.u.).
To “GCTTGGATTTTTTTTGTTGCTTTTGGTTGTTGTGATCCCTCGGAGTCACCTAGTGCAG” belongs 11800 fluorescence intensity (a.u.); to “GAGCATCACAAGTCGCGACCTCACAGGGAGGGGCGGCGGCCGGAGTCACCTAGTGCAG”, 9060 fluorescence intensity (a.u.).
“TGACAGTGTGATGTGCTTGTTCGCTCTGATTTGATTTTGGCGGAGTCACCTAGTGCAG”: the binding signal was 8050 fluorescence intensity (a.u.).
As for “GATTCTACTGCCCCGTTGACTAATTGTCTTCGTCAGGATCCGGAGTCACCTAGTGCAG”, the binding signal is 17900 fluorescence intensity (a.u.).
In the case of “GCTCAGCCGCCGTCGCCAGTCCAACCTCCGCCACCGCGGCCGGAGTCACCTAGTGCAG” it was 8640 fluorescence intensity (a.u.); in that of “GCATGTGTTCGTTATGTGTGGTTGGAGATTTTCTCCCACACGGAGTCACCTAGTGCAG”, 8470 fluorescence intensity (a.u.); in that of “CTCGTGCTGCTTCCACCCCTCCCTCGTCGCCTTGCCAGTTCGGAGTCACCTAGTGCAG”, 9440 fluorescence intensity (a.u.).
To “GTGTCTTGTACATGTCTTCGTTTCTTCCTTTCTCATTTCACGGAGTCACCTAGTGCAG” belongs 10900 fluorescence intensity (a.u.).
In the case of “TGTGCCGTGACTCGATGTGCTCCTCCATCTCTTGCTGCAACGGAGTCACCTAGTGCAG” it was 8170 fluorescence intensity (a.u.); in that of “GTTTCCATAGCATTACACTTTTGTAACTATTATTGTTTTGCGGAGTCACCTAGTGCAG”, 9760 fluorescence intensity (a.u.).
With “GGTTGCTCAGTTGCCGACACATTTCTGCAGACCCATTTTGCGGAGTCACCTAGTGCAG”, the binding signal is 8080 fluorescence intensity (a.u.).
With “CGGGCGGATGAGGGGCGGCGATGGGCGGGCAAGGGGCGTGCGGAGTCACCTAGTGCAG”, the binding signal was 12500 fluorescence intensity (a.u.).
To “CTTTTTTCTCTGCGGGTTCTTCAATTATTCAGGGTTTCTTCGGAGTCACCTAGTGCAG” belongs 16800 fluorescence intensity (a.u.); to “TCTCCTATCCAGTTGGATTCCCAAAATTTCGCCTTTCGTCCGGAGTCACCTAGTGCAG”, 8070 fluorescence intensity (a.u.).
To “TTAATTATATGCTAATGGCTAACCTTATTTTACGTATCTTCGGAGTCACCTAGTGCAG” belongs 8180 fluorescence intensity (a.u.); to “CAGATCGACTCGACTCGACCAGGTTCTCTCGTTTTTACTCCGGAGTCACCTAGTGCAG”, 9940 fluorescence intensity (a.u.).
Take “AATGTTTGATACCGTTGACTTTTTAGTACGTGTTTGATCACGGAGTCACCTAGTGCAG”: the binding signal is 32600 fluorescence intensity (a.u.).
In the case of “GCGGAATGGGCGGCGGTGGAGGTGGCGGGTTTGGAGGCGGCGGAGTCACCTAGTGCAG” it was 16700 fluorescence intensity (a.u.); in that of “GCGGAGGCAGGGAGGGTTTTGGAATTTTCGGCCGCCGTTGCGGAGTCACCTAGTGCAG”, 10100 fluorescence intensity (a.u.).
To “GTGGTTGATTTGACCTTTTACATTGTACAGATGGTATTGGCGGAGTCACCTAGTGCAG” belongs 8480 fluorescence intensity (a.u.); to “TTACAAGACTTAATTTCAAGGTCCGTCGATTGTCTCTCCACGGAGTCACCTAGTGCAG”, 8830 fluorescence intensity (a.u.).
“AATCTTCTAACCACCGTACGTTCTCCTCGCACTATAAATACGGAGTCACCTAGTGCAG”: the binding signal was 11500 fluorescence intensity (a.u.).
In the case of “CCCACACTTCTCCCGTTCTCCTGGAGGAAGACGACACCCACGGAGTCACCTAGTGCAG” it was 8150 fluorescence intensity (a.u.); in that of “CATGTTGTTCTGTTTGATGTTGCCCACTACGGTCTTTAGTCGGAGTCACCTAGTGCAG”, 10900 fluorescence intensity (a.u.); in that of “GTACTCCCTCCATCCCTAAATGTTTGACGCCGTTGACTTTCGGAGTCACCTAGTGCAG”, 16000 fluorescence intensity (a.u.).
In the case of “ACGTGTCCTTCTCTCTTTTTTTCTTTTTCGTTTTCTTCTCCGGAGTCACCTAGTGCAG”, the binding signal is 8280 fluorescence intensity (a.u.).
In the case of “ATTCTGTAACCCGCTGCGGGCAACGGCCGGACGTGCAATCCGGAGTCACCTAGTGCAG” it was 9630 fluorescence intensity (a.u.).
In the case of “TCGGTCGGGTCGGGTCGGGTCGCGTCGCGTGGGCTGCATGCGGAGTCACCTAGTGCAG” it was 12200 fluorescence intensity (a.u.); in that of “GTGAGGGTGTGGTTACAGTGGGTTGGTTTTTTTTCTCCCCCGGAGTCACCTAGTGCAG”, 11800 fluorescence intensity (a.u.).
